A selection: hits, their analogues and other compounds. The true share with any hit is near 5.7%.
L3MBTL1 block: inhibitors of human L3MBTL1; actives 0.66% (n = 230,000); AlphaScreen L3MBTL1–H3K9me1 peptide binding; Q9Y468; Potency, µM (top dose mostly 57.1 µM), most hits filed as inhibitors; further: nearly all actives have a fitted effect of over 60% in size
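L3MBTL1 50 nM + b-AHA-H3(1-15)K9me1 75 nM, 30 min RT; compound added, 30 min RT; streptavidin donor/Ni-chelate acceptor beads 10 ug/mL each final, 30 min RT dark; AlphaScreen read.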
HP1b chromo inh: inhibitors of HP1-beta chromodomain binding to methylated histone tails; P83916; AID 540317; AlphaScreen HP1-beta / biotin-H3K9me3 peptide binding; Potency, µM (series often up to 114 µM), usual class: inhibitors; actives 0.56% (n = 390,000); further: nearly all actives have a fitted effect of over 70% in size
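HP1-beta protein (50 nM final) preincubated 30 min at room temperature with biotinylated H3(1-18)K9me3 peptide (50 nM) in PBS pH 7.4, 0.01% Tween-20, then compound added for 30 min. AlphaScreen streptavidin donor/nickel chelate acceptor beads (10 ug/mL final), 30 min dark, luminescence read.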
JMJD2E inh: blocks human JMJD2E demethylase activity | AID 2147 | JMJD2E catalytic domain, FDH-coupled NADH fluorescence (FDH is formaldehyde dehydrogenase) | B2RXH2 | actives 1.6% (n = 230,000) | Potency, µM (titrated, usually from 57.1 µM), hits mostly inhibitors; active means well fitted inhibition curve with a large enough effect, not every such curve was filed as active; inconclusive means small, poorly fitted or top-dose-only effect, or another doubt; inactive means no such curve, though single readings can be large or run the other way; further: nearly all actives have a fitted effect of over 50% in size
Target sequence (B2RXH2 1-337 limits assumed): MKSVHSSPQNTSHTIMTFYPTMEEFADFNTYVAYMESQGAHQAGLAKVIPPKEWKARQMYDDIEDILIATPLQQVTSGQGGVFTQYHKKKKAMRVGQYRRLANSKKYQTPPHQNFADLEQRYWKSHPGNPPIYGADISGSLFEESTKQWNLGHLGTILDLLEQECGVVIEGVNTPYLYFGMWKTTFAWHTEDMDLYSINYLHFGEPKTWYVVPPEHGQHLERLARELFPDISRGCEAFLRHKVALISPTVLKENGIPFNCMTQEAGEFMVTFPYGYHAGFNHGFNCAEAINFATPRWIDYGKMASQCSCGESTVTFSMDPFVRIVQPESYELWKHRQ
BAZ2B block: BAZ2B (human) inhibition | Q9UIF8 | AlphaScreen BAZ2B-H3K14Ac peptide displacement | Potency, µM (doses to about 114 µM), actives largely listed as inhibitors | actives 4.4% (n = 360,000) | AID 504333; further: nearly all actives have a fitted effect of over 60% in size
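AlphaScreen luminescence quantifies BAZ2B engagement of H3K14Ac peptide; the protein and biotinylated peptide are both at 50 nM final, buffer PBS pH 7.4 with 0.01% Tween-20, all steps at room temperature.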
JMJD2A Tudor inh: blocks the human JMJD2A Tudor domain | O75164 | AlphaScreen JMJD2A-Tudor / H3K4me3 peptide binding | Potency, µM (highest dose often 114 µM), hits mostly inhibitors | actives 4.4% (n = 390,000); further: nearly all actives have a fitted effect of over 50% in size
PI5P4Ka inh: blocks human PI5P4K alpha kinase activity; max response, %; PI5P4Kalpha enzyme, ADP-Glo luminescence, 60 min; hits give low values; actives 1.2% (n = 330,000); P48426; active means max response of -50% or lower; inconclusive means between -30% and -50%; inactive means -30% or higher; further: value at the top dose of about 77 µM
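PI5P4Kalpha ADP-Glo assay; 5 microM ATP final; 60 min RT reaction; HEPES pH 7.4/EGTA/CHAPS, 5% DMSO; controls lacking substrate or enzyme; luminescent end-point.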
Numbers stand for hits; n = inactive; u = inconclusive; x = no result given. Unless noted, the call rests on the fitted dose curve; in most records, active means well fitted inhibition curve with a large enough effect; inconclusive means small, poorly fitted or top-dose-only effect; inactive means no such curve, though single readings can be large or run the other way.

SMILES	L3MBTL1 block	HP1b chromo inh	JMJD2E inh	BAZ2B block	JMJD2A Tudor inh	PI5P4Ka inh
Cc1ccc(C)c(OCCCNCc2ccccc2)c1	n	n	x	u	45µM	n
COc1cc(C)ccc1OCc1cc(C(=O)N2CCCCCC2)no1	x	n	x	n	16µM	n
COc1cccc(C2=NN(C(=O)C3CC3)C(O)(C(F)(F)F)C2)c1 (centres undefined)	x	x	x	x	x	n
CN1CCN(C(=O)c2ccc(C(C)(C)C)cc2)CC1	n	n	n	79µM	n	x
CCOC(=O)c1c(S(=O)(=O)NCCCc2ccco2)c(C)n(C)c1C	x	n	x	56µM	u	n
O=C(NCC(c1cccnc1)N1CCN(c2ccc(F)cc2)CC1)c1ccccc1 (centres undefined)	n	n	n	n	n	n
Nc1nnnn1/N=C/c1cc(Br)ccc1O	x	n	x	x	28.2µM	n
Cc1ccc(S(=O)(=O)/N=C2/C=C(Sc3ncn[nH]3)C(=O)c3ccccc32)c(C)c1	u	x	8.9µM	45µM	x	x
CC1CC(C)CN(C(=O)CCCn2c(=S)[nH]c3ccccc3c2=O)C1 (centres undefined)	n	n	n	n	n	x
CC(C)c1ccc(CNc2n[nH]c(-c3ccco3)n2)cc1	x	n	x	n	n	x
O=C(Nc1ccccc1C(=O)OCc1nnc(-c2ccccc2)o1)c1ccco1	n	n	u	n	n	x
O=C1c2cccc3cccc(c23)C(=O)N1CCCn1ccnc1	x	n	x	x	n	n
COc1ccc(C(=O)/C=C/c2cn(CC(O)CN3CCc4ccccc43)c3ccccc23)cc1OC (centres undefined)	x	n	x	10µM	20µM	x
CC[C@@]12C(=O)N(c3cccc(F)c3)C(=O)N1[C@H](c1ccc(Cl)cc1)[C@@H]1C(=O)N(C3CCCCC3)C(=O)[C@@H]12	n	n	x	n	n	n
COc1ccc(C(=O)C(=NNc2ccccc2)c2ccc(OC)cc2)cc1	x	u	x	x	45µM	n
CCOC(=O)C1CCN(Cc2ccc(OCc3ccccc3)c(OC)c2)CC1	n	n	x	n	n	n
O=C1CSCc2nc3ccccc3n21	x	n	x	x	20µM	n
O=C(O)c1ccccc1C(=O)Nc1ccc(Oc2cccc3ccccc23)cc1	u	n	n	50µM	n	n
CCCN1CCc2nc(N3CCN(c4ncccn4)CC3)ncc2C1	x	n	x	50µM	89µM	x
O=S(=O)(c1cccc(-c2n[nH]c(=S)n2-c2ccccc2Cl)c1)N1CCOCC1	n	n	x	x	22µM	n
COc1ccc(C(=O)NCCn2cc(SCC(=O)Nc3nnc(C)s3)c3ccccc32)cc1	x	n	x	x	n	x
CCOc1cc(C#N)c(-n2nnc3c(sc4nc(C)cc(C)c43)c2=O)cc1OCC	x	n	x	n	n	x
COC(=O)c1cc(OC)c(OC)cc1NC(=O)c1ccc2c(c1)CCN2S(=O)(=O)c1ccccc1	x	n	x	n	n	x
O=C(CN1CCN(S(=O)(=O)c2ccccc2F)CC1)N1CCc2ccccc2C1	n	n	x	x	0.79µM	n
O=C(Nc1ccccc1)c1ccc(S(=O)(=O)N2CCCCC2)cc1	n	n	n	n	n	n
COCc1nnc(NC(=O)c2ccc(S(=O)(=O)N3CCCC3)cc2)o1	x	n	x	20µM	13µM	n
CC1CC(C)CN(C(=O)CCc2nnc3ccc(N4CCCCC4)nn23)C1 (centres undefined)	x	n	x	n	40µM	n
CC(CN1CCN(CCOCCO)CC1)CN1c2ccccc2Sc2ccc(Cl)cc21 (centres undefined)	x	x	x	x	x	n
C=CCNC(=O)c1ccc(OC)cc1	n	n	n	n	n	n
CC(C)c1cc(C(=O)N/N=C/c2cccnc2)n[nH]1	n	n	n	n	n	n

Screening data (PubChem BioAssay)
